NSD2 block: NSD2 (human) methyltransferase inhibition | O96028 | NSD2-SET H3K36me1 DELFIA fluorescence, biochemical | inhibition, % at 12.5 µM | 44,000 tested, 0.07% active | AID 624260; in the data active means inhibition above about 54%, passing the limit was not always enough;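 further: inhibitors reduce the monomethyl H3K36 fluorescence signal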
Target sequence (O96028 whole entry, looked up): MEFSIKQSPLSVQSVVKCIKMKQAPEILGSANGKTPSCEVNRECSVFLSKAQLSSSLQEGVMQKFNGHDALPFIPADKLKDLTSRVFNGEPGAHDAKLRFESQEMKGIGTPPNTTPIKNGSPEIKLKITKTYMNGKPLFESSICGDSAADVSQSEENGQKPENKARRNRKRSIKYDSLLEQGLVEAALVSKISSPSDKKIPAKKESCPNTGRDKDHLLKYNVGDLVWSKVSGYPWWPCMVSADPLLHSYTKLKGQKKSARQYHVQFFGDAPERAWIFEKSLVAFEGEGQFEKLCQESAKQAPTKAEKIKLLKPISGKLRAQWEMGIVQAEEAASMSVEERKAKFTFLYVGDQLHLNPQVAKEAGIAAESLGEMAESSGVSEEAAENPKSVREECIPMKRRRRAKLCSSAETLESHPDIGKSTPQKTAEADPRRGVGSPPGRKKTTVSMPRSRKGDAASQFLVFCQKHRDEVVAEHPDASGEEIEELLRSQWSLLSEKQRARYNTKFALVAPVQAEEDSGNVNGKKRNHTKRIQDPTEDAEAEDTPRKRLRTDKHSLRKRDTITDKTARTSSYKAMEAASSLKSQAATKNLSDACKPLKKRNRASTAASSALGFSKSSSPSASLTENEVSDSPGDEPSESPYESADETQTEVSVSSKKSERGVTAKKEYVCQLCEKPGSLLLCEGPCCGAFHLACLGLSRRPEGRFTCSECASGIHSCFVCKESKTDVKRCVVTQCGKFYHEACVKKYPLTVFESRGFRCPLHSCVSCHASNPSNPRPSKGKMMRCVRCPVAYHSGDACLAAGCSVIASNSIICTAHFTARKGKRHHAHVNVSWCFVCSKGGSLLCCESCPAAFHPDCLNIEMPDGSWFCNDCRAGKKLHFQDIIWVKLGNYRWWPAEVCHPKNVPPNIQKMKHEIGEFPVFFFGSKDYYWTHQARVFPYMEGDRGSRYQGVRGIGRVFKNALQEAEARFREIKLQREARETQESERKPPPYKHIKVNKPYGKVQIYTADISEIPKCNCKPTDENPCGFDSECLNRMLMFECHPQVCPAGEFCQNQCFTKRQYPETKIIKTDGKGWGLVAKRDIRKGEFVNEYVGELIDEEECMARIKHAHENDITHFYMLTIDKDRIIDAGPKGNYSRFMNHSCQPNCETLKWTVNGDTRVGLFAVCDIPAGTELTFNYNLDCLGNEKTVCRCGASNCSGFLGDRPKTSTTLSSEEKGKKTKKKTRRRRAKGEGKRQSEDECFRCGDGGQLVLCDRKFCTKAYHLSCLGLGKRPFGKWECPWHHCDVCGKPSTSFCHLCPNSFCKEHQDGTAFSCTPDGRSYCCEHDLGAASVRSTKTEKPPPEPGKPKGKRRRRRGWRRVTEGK
Numbers stand for hits; i = inactive. Many of the other results were omitted from the sample, so hits are more common in it than they were.

SMILES	NSD2 block
CC(C)c1ccc2c(c1)CCC1[C@](C)(CN)CCC[C@]21C (some centres undefined)	i
C[C@@H]1CN([C@H](C)CO)S(=O)(=O)c2ccc(C#Cc3ccncc3)cc2O[C@H]1CN(C)S(=O)(=O)c1ccc(F)cc1	i
COc1cc(C[C@H]2CO[C@H](c3ccc(O[C@@H]4O[C@H](CO)[C@@H](O)[C@H](O)[C@H]4O)c(OC)c3)[C@H]2CO)ccc1O	i
COc1cc(C2c3c(cc(OC)c(O)c3OC)CC(CO)C2COC2OC(CO)C(O)C(O)C2O)cc(OC)c1O (centres undefined)	75.8
C[C@H]1CN([C@@H](C)CO)C(=O)c2cccc(NC(=O)Nc3cccc4ccccc34)c2O[C@H]1CN(C)C(=O)Nc1ccc(F)cc1	i
CNC[C@@H]1OCCCC[C@H](C)Oc2ccc(NC(=O)Nc3cccc4ccccc34)cc2C(=O)N([C@@H](C)CO)C[C@@H]1C	i
O=C1CCC(=O)N1Nc1nc2ccccc2c2nc(-c3ccccc3)nn12	i
C[C@H]1CN([C@@H](C)CO)C(=O)c2cc(NS(=O)(=O)c3cn(C)cn3)ccc2O[C@H]1CN(C)CC1CC1	i
O=C(CC1CC1)Nc1ccc2c(c1)[C@@H]1C[C@H](CC(=O)N3CCOCC3)O[C@H](CO)[C@@H]1O2	i
OC[C@H]1O[C@@H](Oc2ccc3c(c2)OC[C@H]2c4cc5c(cc4O[C@@H]32)OCO5)[C@H](O)[C@@H](O)[C@@H]1O	68.4
COc1ccc2c(c1)O[C@H]1c3ccc(O)cc3OC[C@@H]21	i
C[C@@H]1CN([C@@H](C)CO)C(=O)c2cccc(NC(=O)c3ccc(-c4nccs4)cc3)c2O[C@H]1CN(C)C(=O)Nc1ccc(F)cc1	i
C[C@H]1CN([C@@H](C)CO)C(=O)c2cc(-c3cccc(F)c3)cnc2O[C@@H]1CN(C)C(=O)Nc1ccccc1F	i
C[C@H](CO)N1C[C@H](C)[C@@H](CN(C)Cc2ccc(C(=O)Nc3ccccc3N)cc2)Oc2ccc(NC(=O)CCN3CCOCC3)cc2CC1=O	i
Cc1noc(C)c1NC(=O)Nc1ccc2c(c1)C(=O)N([C@H](C)CO)C[C@H](C)[C@H](CN(C)S(C)(=O)=O)O2	i
C[C@H](CO)N1C[C@H](C)[C@H](CN(C)C(=O)Cc2cccnc2)Oc2cc(-c3cncnc3)ccc2S1(=O)=O	i
CC(C)NC(=O)N(C)C[C@@H]1OCCCC[C@@H](C)Oc2ccc(NS(C)(=O)=O)cc2C(=O)N([C@H](C)CO)C[C@@H]1C	i
Oc1ccc2c(c1O)OCC1c3cc4c(cc3OC21)OCO4 (centres undefined)	i
C[C@@H]1CN([C@@H](C)CO)C(=O)c2cc(-c3cncnc3)cnc2O[C@@H]1CN(C)C(=O)c1cccc(F)c1	i
C/C=C/c1ccc2c(c1)O[C@@H](CN(C)S(C)(=O)=O)[C@H](C)CN([C@H](C)CO)S2(=O)=O	i
C/C=C(/C)C(=O)O[C@@H]1C[C@@H](OC(=O)/C(C)=C\C)[C@](C)(CO)C2C3C(=O)C[C@@H](C)C2[C@]31C	i
CC(C)NC(=O)Nc1ccc2c(c1)C(=O)N([C@H](C)CO)C[C@@H](C)[C@H](CN(C)C(=O)Nc1ccccc1)O2	i
COc1cc(C2c3c(cc(OC)c(O)c3OC)CC(CO)C2COC2OCC(O)C(O)C2O)cc(OC)c1O (centres undefined)	i
C[C@H]1CN([C@@H](C)CO)C(=O)c2cc(NS(C)(=O)=O)ccc2O[C@H]1CN(C)S(=O)(=O)c1ccc(F)cc1	i
Cc1noc(C)c1NC(=O)N(C)C[C@@H]1Oc2c(NS(=O)(=O)c3ccccc3)cccc2C(=O)N([C@H](C)CO)C[C@H]1C	i
